Compound activity as filed in PubChem.
MRP reversal: compounds reversing MRP-mediated drug resistance; differential viability (reversal), % at 10 µM; 85,000 tested, 0.04% active; AID 602; H69AR cells + 2 uM doxorubicin, CellTiter-Glo, 72 h;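 active = viability drop by adding the cancer drug above about 55%, with treated viability meeting a 40% cutoff, limit read from the data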;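 also: viability without doxorubicin minus viability with 2 µM doxorubicin for each compound; larger differential means the compound sensitizes cells more to doxorubicin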
PLAP activator: activates human placental alkaline phosphatase. purified PLAP enzyme, luminescent substrate read-out; active compounds read high. AID 696. P05187. activation fold at 20 µM. 96,000 tested, 1.2% active; in the data active = activation fold above about 2
Target sequence (P05187 whole entry, looked up): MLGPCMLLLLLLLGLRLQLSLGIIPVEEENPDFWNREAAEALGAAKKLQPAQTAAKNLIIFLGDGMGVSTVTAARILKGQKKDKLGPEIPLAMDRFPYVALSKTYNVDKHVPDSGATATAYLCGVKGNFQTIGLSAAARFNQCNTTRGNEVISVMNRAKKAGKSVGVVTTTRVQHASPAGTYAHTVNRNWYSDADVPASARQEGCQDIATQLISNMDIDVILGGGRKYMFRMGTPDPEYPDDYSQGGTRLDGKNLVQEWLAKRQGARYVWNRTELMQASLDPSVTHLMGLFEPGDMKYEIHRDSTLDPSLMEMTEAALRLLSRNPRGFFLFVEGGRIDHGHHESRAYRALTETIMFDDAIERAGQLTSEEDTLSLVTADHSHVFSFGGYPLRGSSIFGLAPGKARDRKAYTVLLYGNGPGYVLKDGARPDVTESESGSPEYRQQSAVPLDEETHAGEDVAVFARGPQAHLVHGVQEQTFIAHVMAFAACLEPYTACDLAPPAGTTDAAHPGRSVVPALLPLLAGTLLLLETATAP
PTPN22 act: LYP (human) phosphatase activation; Q9Y2R2; recombinant LYP, DiFMUP fluorescence; 0 = plate median, 100 = signal doubled; activation, % at 2 µM; 96,000 tested, 0.11% active;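 active = activation at 2 µM above a set limit, the mean plus 5 SD, cut at about 37% in these data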
FAK inh: FAK (human) kinase inhibition; biochemical FAK kinase activity assay; inhibition, %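 (tested at 7 µM)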; 97,000 tested, 0.84% active;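 also: 0% = DMSO and 100% = reference compound high control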
MRP1 act: activators of MRP-1 | H69AR cells + doxorubicin, viability rescue, CellTiter-Glo | viability increase, % at 10 µM | 140,000 tested, 0.61% active | AID 799;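 active = viability gain under doxorubicin at or above a set limit, the compound median plus 3 SD, cut at about 4.7% in these data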;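 also: MRP-1 overexpressing cells given doxorubicin 25 µM after compound pretreatment; 18-22 h compound pretreatment then 72 h with doxorubicin before readout; 0% = doxorubicin-only wells and 100% = vehicle-treated cells without doxorubicin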
PTPN22 inh 2: inhibitors of human LYP (PTPN22) phosphatase. Q9Y2R2. recombinant LYP catalytic domain, DiFMUP fluorescence. inhibition, % at 2 µM. 96,000 tested, 0.21% active. AID 640;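 active = inhibition at 2 µM at or above a set limit, the screen mean plus 3 SD, cut at about 24% in these data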;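 also: 0% = DMSO with enzyme and 100% = enzyme fully blocked by orthovanadate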
FAK inh confirm: confirmation of human focal adhesion kinase (FAK) inhibitors; FAK kinase biochemical inhibition assay; shares compounds with FAK inh; 750 tested, 28% active; inhibition, % at 7 µM
An asterisk follows results filed as active; . = no result given. An excerpt weighted towards active compounds, which were near 2.2% of everything screened. Rule as the data show it, unless noted: active = inhibition above about 19%; inactive = the rest.

SMILES | MRP reversal | PLAP activator | PTPN22 act | FAK inh | MRP1 act | PTPN22 inh 2 | FAK inh confirm
O=C(COc1ccc(S(=O)(=O)N2CCCC2)cc1)NCCC1=CCCCC1 | -5 | 1.2 | -7 | 23* | -2 | 6 | 1
CCCCN(C(=O)c1cccc2c(=O)c(C)c(-c3ccccc3)oc12)c1ccccc1 | . | . | . | . | -5 | . | .
Cc1ccc(OCc2nc(C#N)c(NCCCn3ccnc3)o2)cc1 | 13 | 1.2 | -11 | 0 | 0 | 11 | .
O=C1Nc2ccccc2C12OCC(COc1ccc(Cl)cc1)O2 (stereo not given) | 11 | 0.8 | 1 | 20* | 1 | -5 | 1
O=C1Nc2ccc(NS(=O)(=O)c3cccs3)c3cccc1c23 | 11 | 0.7 | 4 | 42* | 0 | -6 | 19*
Cn1c(=S)[nH]c2ccccc21 | 0 | 1 | -1 | 1 | -3 | 2 | .
CC1(C)Cc2c(C#N)c(N3CCN(C(=O)c4ccccc4Cl)CC3)nc(-c3ccco3)c2CS1 | . | 1.4 | -20 | 25* | -3 | 22 | -1
Cn1cc(Br)c(C(=O)Nc2nccs2)n1 | . | . | . | . | 0 | . | .
O=C(Nc1ccccc1F)c1ccc(-n2cncn2)nc1 | . | 1.1 | 5 | -9 | -2 | -1 | .
O=C(NCc1cn(-c2ccccc2)nc1-c1ccc(F)cc1)c1cccc([N+](=O)[O-])c1 | . | . | . | . | 4 | . | .
Cc1ccccc1NC(=S)Nc1ccc(Br)cc1 | . | . | . | . | -3 | . | .
Cc1ccc(N2CC(C(=O)Nc3ccc4c(c3)OCO4)CC2=O)cc1 (stereo not given) | 15 | 1.2 | 2 | 40* | -3 | -4 | 2
CCOC(=O)c1cnc2ccc(C(=O)OC)cc2c1Nc1ccc2c(c1)OCCO2 | . | 1 | 9 | 36* | -4 | -4 | 11
CC(=O)Oc1ccc(-c2csc(Nc3cccnc3)n2)cc1 | 19 | 1 | -9 | 20* | 1 | 9 | 4
O=C(NC(=S)NCC1CCCO1)C(c1ccccc1)c1ccccc1 (stereo not given) | . | . | . | . | 1 | . | .
Cc1[nH]n(-c2ccccc2)c(=O)c1Sc1ccc(Cl)cc1 | -5 | 1 | -7 | -1 | 1 | 11 | .
Cc1ccccc1NC1=C/C(=N\S(=O)(=O)c2cccs2)c2ccccc2C1=O | . | 1.1 | 5 | 42* | -3 | -6 | 32*
COc1ccc2c(c1)[nH]c1c(N3CCN(Cc4ccc5c(c4)OCO5)CC3)ncnc12 | . | 1.9 | 2 | 25* | -3 | -4 | 10
Cn1cc(CNC(=O)/C=C/c2ccc(Cl)cc2)cn1 | . | . | . | . | -1 | . | .
Cc1nc2c(ccc3nc(NC(=O)c4ccc5c(c4)OCCO5)sc32)s1 | -21 | 1 | -10 | 24* | -5 | 8 | 14
CCOc1ccccc1-c1nc(-c2ccc(NC(=O)Cc3ccc(OC)cc3)cc2)no1 | -6 | 1 | -8 | 25* | 3 | 8 | 8
CSc1nc2ccc3nc(NC(=O)c4cccs4)sc3c2s1 | 19 | 1.1 | -9 | 40* | -3 | 7 | 26*
O=C1CC(c2ccco2)CC2=C1C=Nc1ccccc1N2 (stereo not given) | 3 | 1.2 | 6 | 22* | -5 | -6 | 0
CC1(C)CC(=O)c2c(O)c(-c3ccccc3)c(=O)n(-c3ccccc3)c2C1 | . | . | . | . | -1 | . | .
Cc1ccc(Nc2ncnc3nc[nH]c23)cc1Cl | 4 | 1.4 | 3 | 31* | -2 | -6 | 10
SMILES | MRP reversal | PLAP activator | PTPN22 act | FAK inh | MRP1 act | PTPN22 inh 2 | FAK inh confirm
CCOC(=O)c1ccc2ncc(C(=O)OCC)c(NCc3ccco3)c2c1 | -11 | 1.3 | -8 | 23* | -5 | 9 | 9
CCN(CC)C(=O)CSc1nc2c(sc(=S)n2Cc2ccco2)c(=O)n1-c1ccccc1 | 28 | 1.2 | -8 | 20* | -5 | 9 | 4
CC1CCc2c(sc3nc(SCC(=O)NCc4ccco4)nc(N)c23)C1 (stereo not given) | -44 | 1.2 | 3 | 2 | -1 | -4 | .
CCNC(=S)NNC(=O)CCn1cc(C)cn1 | . | . | . | . | 0 | . | .
CC(=O)Nc1nc2n(n1)C(c1ccc(Cl)cc1)C=C(C)N2 (stereo not given) | 10 | 1.6 | -6 | 0 | -1 | 4 | .
O=c1[nH]cnc2sc3c(c12)CCCC3 | 2 | 1.3 | -4 | 26* | -2 | 7 | 10
COc1ccc2[nH]c(=O)c(-c3noc(-c4ccccc4)n3)cc2c1 | -8 | 1.1 | -3 | 59* | -1 | 1 | 36*
